Source: PubChem BioAssay AID1159580 (chemical genetic matrix, 2015)
“And” between values parts separate entries of the source, which are not always exact repeats. Equal values may be shown once. Screen size: about 5,500 compounds; about 2,000 (36%) were called active. Not shown: some 18% with an inconclusive outcome. Rule as the data show it: active = normalized growth mostly below about 0.91 (no sharp cut-off); inconclusive = no clear call, values can overlap the other calls; inactive = mostly above about 0.92. The list shows a part of the results.

Assay: chemical genetic growth profiling, strain panel (AID 1159580);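 also: tested at 20 µM; growth read once vehicle control cultures reached saturation at 30 °C; 1 = growth at the plate median or of vehicle wells; lower values mean less growth of the strain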
Conditions: S. cerevisiae deletion strains, growth OD

Measured: normalized growth

COc1cc2occc2c2oc(=O)ccc12
active: locus YDL192W, strain arf1, active compounds read low 0.887 | locus YDR101C, strain arx1, active compounds read low 0.897 | locus YDR195W, strain ref2 1.29 [resistant] | locus YER155C, strain BEM2 (second series), active compounds read low 0.821 | locus YJL129C, strain trk1, active compounds read low 1.17 [resistant] | locus YKR001C, strain vps1, active compounds read low 0.877 | locus YLR320W, strain mms22, active compounds read low 0.857 | locus YLR357W, strain rsc2, active compounds read low 1.16 [resistant] | locus YLR371W, strain rom2, active compounds read low 0.861 | locus YML032C, strain rad52, active compounds read low 0.836 | locus YNL248C, strain rpa49, active compounds read low 0.681 | locus YOR184W, strain ser1, active compounds read low 0.836 | locus YPR163C, strain tif3, active compounds read low 0.911
inactive: locus YAL021C, strain ccr4, active compounds read low 1.01 | locus YAL026C, strain drs2, active compounds read low 0.984 | locus YAL030W, strain snc1, active compounds read low 1.01 | locus YBL061C, strain skt5, active compounds read low 0.992 | locus YBR009C, strain hhf1, active compounds read low 0.982 | locus YBR021W, strain FUR4, active compounds read low 0.965 | locus YBR023C, strain chs3, active compounds read low 1 | locus YBR171W, strain sec66, active compounds read low 1.02 | locus YBR229C, strain ROT2, active compounds read low 0.949 | locus YBR231C, strain swc5, active compounds read low 0.962 | locus YBR279W, strain paf1, active compounds read low 1.01 | locus YCL011C, strain gbp2, active compounds read low 1.01 | locus YCL016C, strain dcc1, active compounds read low 0.972 | locus YCL029C, strain bik1, active compounds read low 0.931 | locus YCL069W, strain vba3, active compounds read low 1.03 | locus YCR088W, strain abp1, active compounds read low 1.02 | locus YDL005C, strain med2, active compounds read low 1.01 | locus YDL035C, strain GPR1, active compounds read low 0.92 | locus YDL040C, strain nat1, active compounds read low 1.02 | locus YDL074C, strain BRE1, active compounds read low 0.842 | locus YDL101C, strain DUN1, active compounds read low 0.939 | locus YDL185W, strain tfp1, active compounds read low 0.936 | locus YDR001C, strain nth1, active compounds read low 1.01 | locus YDR069C, strain doa4, active compounds read low 0.98 | locus YDR137W, strain rgp1, active compounds read low 1.06 | locus YDR159W, strain sac3, active compounds read low 1.01 | locus YDR162C, strain NBP2, active compounds read low 0.873 | locus YDR297W, strain sur2, active compounds read low 0.998 | locus YDR318W, strain mcm21, active compounds read low 0.948 | locus YDR334W, strain swr1, active compounds read low 0.969 | locus YDR335W, strain msn5, active compounds read low 0.968 | locus YDR388W, active compounds read low 0.979 | locus YDR392W, strain spt3, active compounds read low 0.792 | locus YDR502C, strain sam2, active compounds read low 0.984 | locus YEL003W, strain gim4, active compounds read low 0.985 | locus YEL037C, strain rad23, active compounds read low 1 | locus YEL061C, strain CIN8 (second series), active compounds read low 1 | locus YER015W, strain faa2, active compounds read low 1 | locus YER016W, strain bim1, active compounds read low 1.02 | locus YER110C, active compounds read low 0.936 | locus YER111C, strain swi4, active compounds read low 1.02 | locus YER155C, strain BEM2, active compounds read low 0.992 | locus YER167W, strain BCK2, active compounds read low 0.967 | locus YFR010W, strain ubp6, active compounds read low 0.957 | locus YGL078C, strain dbp3, active compounds read low 1.02 | locus YGL086W, strain mad1, active compounds read low 0.964 | locus YGL167C, strain pmr1, active compounds read low 1.02 | locus YGL173C, strain kem1, active compounds read low 1.01 | locus YGL227W, strain vid30, active compounds read low 1.03 | locus YGL240W, strain doc1, active compounds read low 0.92 | locus YGL248W, strain PDE1, active compounds read low 0.964 | locus YGL253W, strain hxk2, active compounds read low 1.01 | locus YGR078C, strain PAC10, active compounds read low 0.95 | locus YGR135W, strain pre9, active compounds read low 0.99 | locus YGR252W, strain gcn5, active compounds read low 0.865 | locus YHR013C, strain ard1, active compounds read low 1.08 | locus YHR027C, strain rpn1, active compounds read low 0.998 | locus YHR030C, strain SLT2, active compounds read low 0.982 and 0.967 | locus YHR079C, strain IRE1 (second series), active compounds read low 0.984 | locus YHR079C, strain IRE1, active compounds read low 0.958 | locus YHR094C, strain hxt1, active compounds read low 0.975 | locus YHR129C, strain ARP1, active compounds read low 0.98 | locus YHR142W, strain chs7, active compounds read low 0.961 | locus YHR200W, strain rpn10, active compounds read low 0.93 | locus YIL066C, strain RNR3, active compounds read low 0.925 | locus YIL073C, strain SPO22, active compounds read low 0.944 | locus YIL125W, strain kgd1, active compounds read low 0.99 | locus YIR030C, strain dcg1, active compounds read low 0.979 | locus YJL092W, strain hpr5, active compounds read low 1.02 | locus YJL095W, strain BCK1 (second series), active compounds read low 0.998 | locus YJL095W, strain BCK1, active compounds read low 0.942 and 0.974 | locus YJL115W, strain asf1, active compounds read low 0.991 | locus YJL134W, strain LCB3, active compounds read low 0.967 | locus YJL154C, strain vps35, active compounds read low 1.02 | locus YJL164C, strain tpk1, active compounds read low 0.983 | locus YJL166W, strain qcr8, active compounds read low 1.02 | locus YJL168C, strain set2, active compounds read low 0.976 | locus YJL187C, strain SWE1 (second series), active compounds read low 0.968 | locus YJL187C, strain SWE1, active compounds read low 1.02 | locus YJR066W, strain TOR1, active compounds read low 0.917 | locus YKL009W, strain mrt4, active compounds read low 0.944 | locus YKL068W, active compounds read low 1 | locus YKL085W, strain MDH1 (second series), active compounds read low 0.991 | locus YKL085W, strain MDH1, active compounds read low 0.991 | locus YKL160W, strain elf1, active compounds read low 1.01 | locus YKL190W, strain CNB1, active compounds read low 0.985 | locus YKR026C, strain gcn3, active compounds read low 1.03 | locus YKR091W, strain srl3, active compounds read low 1.02 | locus YLL001W, strain dnm1, active compounds read low 1 | locus YLL026W, active compounds read low 1.02 | locus YLL041C, strain sdh2, active compounds read low 1 | locus YLR027C, strain aat2, active compounds read low 1.01 | locus YLR039C, strain RIC1, active compounds read low 1 | locus YLR058C, strain SHM2, active compounds read low 0.976 | locus YLR102C, strain apc9, active compounds read low 0.985 | locus YLR113W, strain HOG1, active compounds read low 1 | locus YLR221C, strain rsa3, active compounds read low 1.02 | locus YLR258W, strain gsy2, active compounds read low 1.03 | locus YLR262C, strain YPT6 (second series), active compounds read low 1.02 | locus YLR262C, strain YPT6, active compounds read low 1.06 | locus YLR268W, strain sec22, active compounds read low 0.887 | locus YLR342W, strain FKS1 (second series), active compounds read low 0.944 | locus YLR342W, strain FKS1, active compounds read low 1.02 | locus YLR370C, strain arc18, active compounds read low 1.03 | locus YLR384C, strain iki3, active compounds read low 1.01 | locus YLR418C, strain cdc73, active compounds read low 0.914 | locus YML016C, strain PPZ1, active compounds read low 0.956 | locus YML120C, strain ndi1, active compounds read low 1.04 | locus YML124C, strain tub3, active compounds read low 0.982 | locus YMR058W, strain fet3, active compounds read low 0.988 | locus YMR078C, strain ctf18, active compounds read low 0.967 | locus YMR125W, strain sto1, active compounds read low 1.02 | locus YMR129W, active compounds read low 1.04 | locus YMR205C, strain PFK2, active compounds read low 1.03 | locus YMR223W, strain ubp8, active compounds read low 0.957 | locus YMR231W, strain pep5, active compounds read low 1.01 | locus YMR307W, strain GAS1, active compounds read low 0.932 | locus YNL067W, strain RPL9B, active compounds read low 0.99 | locus YNL071W, strain lat1, active compounds read low 1 | locus YNL183C, strain NPR1, active compounds read low 0.935 | locus YNL209W, strain ssb2, active compounds read low 0.995 | locus YNL233W, strain BNI4, active compounds read low 0.942 | locus YNL250W, strain rad50, active compounds read low 0.936 | locus YNL271C, strain bni1, active compounds read low 0.97 | locus YNL298W, strain CLA4, active compounds read low 0.915 | locus YNL307C, strain MCK1, active compounds read low 0.959 | locus YNL322C, strain KRE1 (second series), active compounds read low 0.998 | locus YNL322C, strain KRE1, active compounds read low 0.99 | locus YNR049C, strain mso1, active compounds read low 1.03 | locus YNR052C, strain pop2, active compounds read low 0.988 | locus YOL012C, strain htz1 0.958 | locus YOL147C, strain pex11, active compounds read low 0.952 | locus YOR001W, strain rrp6, active compounds read low 0.985 | locus YOR061W, strain CKA2, active compounds read low 0.939 | locus YOR069W, strain VPS5, active compounds read low 0.984 | locus YOR070C, strain gyp1, active compounds read low 0.995 | locus YOR080W, strain dia2, active compounds read low 1.01 | locus YOR083W, strain WHI5, active compounds read low 0.955 | locus YOR106W, strain vam3, active compounds read low 0.987 | locus YOR136W, strain idh2, active compounds read low 0.957 | locus YOR144C, strain elg1, active compounds read low 0.95 | locus YOR231W, strain MKK1, active compounds read low 0.983 | locus YOR265W, strain rbl2, active compounds read low 0.996 | locus YOR270C, strain vph1, active compounds read low 0.934 | locus YOR290C, strain snf2, active compounds read low 0.963 | locus YOR316C, strain cot1, active compounds read low 0.99 | locus YPL051W, strain arl3, active compounds read low 0.992 | locus YPL078C, strain atp4, active compounds read low 0.987 | locus YPL106C, strain sse1, active compounds read low 0.921 | locus YPL240C, strain hsp82, active compounds read low 1.01 | locus YPL256C, strain CLN2, active compounds read low 1.03 | locus YPR119W, strain clb2, active compounds read low 0.992 | locus YPR141C, strain kar3, active compounds read low 1 | locus YPR167C, strain met16, active compounds read low 0.995 | strain wtn01, active compounds read low 0.902
